Data on 14 compounds can be found in PubChem BioAssay (NCATS).

Values without a mark were called inactive. Inconclusive results are not listed. Active and inactive are the calls of the source. Unless noted, calls come from the whole dose curve; as a rule, active = well fitted curve in the direction sought with a large enough effect; inconclusive = small, poorly fitted or top-dose-only effect, or another doubt; inactive = no such curve, though single readings can be large; an effect the other way counts as inactive or inconclusive.

Assay [1] deals with Rap guanine nucleotide exchange factor 3 (Homo sapiens) (UniProt O95398). Briefly: Confirmatory qHTS for antagonist of cAMP-regulated guanine nucleotide exchange factor 3 (EPAC1) (AID 1645880).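 For activity, negative = inhibition: plate controls were DMSO only for no effect and full effect of the ATA control for full effect.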 Note: nearly all actives have a fitted effect of over 55% in size. Note: potency is the fitted concentration of half-maximal effect. As to conditions: EPAC1 Rap1B-BODIPY-GDP exchange, fluorescence; activity, negative = inhibition: at 115 µM (top of the series). In outline:
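Released BODIPY-GDP fluoresces less than Rap1-bound BODIPY-GDP; the signal is followed at 480/540 nm at 5-min intervals over 30 min, after 5 min at room temperature. Reactions contain 100 nM EPAC1, 250 nM RAP1B-BODIPY-GDP and 50 uM GDP; results are normalized to ATA and DMSO.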
(In general: In qHTS, concentration-response curves come from the screen itself.)

Assay [2] deals with Rap guanine nucleotide exchange factor 4 (Homo sapiens) (UniProt Q8WZA2). The assay is described as follows: Confirmatory qHTS for agonist of cAMP-regulated guanine nucleotide exchange factor 4 (EPAC2) (AID 1645884). For activation: % is set by controls: 0 for no effect and ±100 for the full control effect.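 Note: nucleotide exchange releases bodipy-GDP from Rap1 and this lowers its fluorescence; nearly all actives have a fitted effect of over 65% in size.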 Note: potency is the fitted concentration of half-maximal effect.
Sequence of Rap guanine nucleotide exchange factor 4 (Homo sapiens) (Q8WZA2 whole entry, looked up): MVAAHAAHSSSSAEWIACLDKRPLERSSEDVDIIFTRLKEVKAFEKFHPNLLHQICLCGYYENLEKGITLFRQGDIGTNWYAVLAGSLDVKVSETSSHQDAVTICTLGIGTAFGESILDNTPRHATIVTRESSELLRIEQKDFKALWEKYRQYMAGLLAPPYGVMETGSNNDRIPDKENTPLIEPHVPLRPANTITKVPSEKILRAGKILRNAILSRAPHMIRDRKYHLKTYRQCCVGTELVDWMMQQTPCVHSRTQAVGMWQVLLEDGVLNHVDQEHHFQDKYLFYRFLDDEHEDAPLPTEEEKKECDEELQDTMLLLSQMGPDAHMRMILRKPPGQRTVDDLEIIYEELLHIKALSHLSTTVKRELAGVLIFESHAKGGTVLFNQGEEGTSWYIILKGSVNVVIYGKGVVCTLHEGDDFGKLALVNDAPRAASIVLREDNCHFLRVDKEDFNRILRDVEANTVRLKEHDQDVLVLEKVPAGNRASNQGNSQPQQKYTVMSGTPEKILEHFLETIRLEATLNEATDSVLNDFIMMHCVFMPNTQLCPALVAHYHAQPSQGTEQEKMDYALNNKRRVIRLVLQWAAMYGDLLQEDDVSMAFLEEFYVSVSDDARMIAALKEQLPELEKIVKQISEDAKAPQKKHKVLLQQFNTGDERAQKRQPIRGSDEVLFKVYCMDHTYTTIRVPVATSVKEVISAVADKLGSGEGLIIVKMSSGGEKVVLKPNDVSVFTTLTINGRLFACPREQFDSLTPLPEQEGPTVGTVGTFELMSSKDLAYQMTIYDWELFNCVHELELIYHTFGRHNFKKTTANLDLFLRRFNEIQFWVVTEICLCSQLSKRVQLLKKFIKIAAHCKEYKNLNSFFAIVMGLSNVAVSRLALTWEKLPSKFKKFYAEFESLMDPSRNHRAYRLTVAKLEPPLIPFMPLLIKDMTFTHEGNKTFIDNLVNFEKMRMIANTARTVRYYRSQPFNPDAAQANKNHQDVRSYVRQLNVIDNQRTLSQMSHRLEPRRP
Assay [3] shares this target. The assay is described as follows: Confirmatory qHTS for antagonist of cAMP-regulated guanine nucleotide exchange factor 4 (EPAC2) (AID 1645885). For activity change, negative = inhibition: % is set by controls: 0 for no effect and ±100 for the full control effect. Note: nearly all actives have a fitted effect of over 25% in size.
Assay [4] concerns the target Rap guanine nucleotide exchange factor 3 (Homo sapiens) (UniProt O95398). The assay is described as follows: Counterscreen qHTS for antagonist of cAMP-regulated guanine nucleotide exchange factor 3 (EPAC1) (AID 1645888). Note: % of control where 0% means no effect. The method, boiled down: (§1)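 Rap1B-BODIPY-GDP 250 nM + GDP 50 uM; cpds 7-pt, final 9.74 nM–152 uM (activator mode) or from 7.32 nM upwards (inhibitor mode); RT; FI 480/540 nm at 5 and 30 min, then ± cAMP, reread.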
In general terms: A counterscreen serves to expose hits that act by an unwanted route or on another target.

The target is the same in assay [5]. The assay is described as follows: Counterscreen qHTS for agonist of cAMP-regulated guanine nucleotide exchange factor 3 (EPAC1) (AID 1645889). For activation: % of control where 0% means no effect. Note: nearly all actives have a fitted effect of over 40% in size. Note: potency is the fitted concentration of half-maximal effect. In outline: as §1
The target in assay [6] is Tumor susceptibility gene 101 protein (Homo sapiens) (UniProt Q99816). Briefly: qHTS Assay for Iinhibitors of HIV-1 Budding by Blocking the Interaction of PTAP/TSG101: Hit Validation (AID 651600). Note: potency is the fitted concentration of half-maximal effect; nearly all actives have a fitted effect of over 70% in size. In outline:
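Fluorescence polarization binding assay: Tsg101 binding domain (10 uM) mixed with compounds and FITC-labeled PTAP peptide (50 nM) in HEPES pH 7.5, 0.15 M NaCl, 0.01% Tween 20, EDTA, TCEP; 20 min at r.t.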

The nature of assay [7]: qHTS for Inhibitors of the vitamin D receptor (VDR): Hit Validation using a Texas Red Assay (AID 602201). Note: % is set by controls: 0 for no effect and ±100 for the full control effect. In outline: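 After a 2-hour room-temperature incubation, polarization of Texas-Red emission was read (Ex 595 nm/Em 615 nm). Final mix contained 7 nM Texas Red, 1.5 uM VDR-LBD and LG19078.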
Assay [8] addresses Glucocorticoid receptor (Homo sapiens) (UniProt P04150). Briefly: GR-GFP Redistribution (AID 450;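 active = compounds whose dose series gives a full or clear partial fitted curve of increased nuclear translocation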; note: potency is the fitted concentration of half-maximal effect). As to conditions: U2OS GR-GFP nuclear translocation, laser cytometry, 2 h.

Sequence of Rap guanine nucleotide exchange factor 3 (Homo sapiens) (O95398 whole entry, looked up): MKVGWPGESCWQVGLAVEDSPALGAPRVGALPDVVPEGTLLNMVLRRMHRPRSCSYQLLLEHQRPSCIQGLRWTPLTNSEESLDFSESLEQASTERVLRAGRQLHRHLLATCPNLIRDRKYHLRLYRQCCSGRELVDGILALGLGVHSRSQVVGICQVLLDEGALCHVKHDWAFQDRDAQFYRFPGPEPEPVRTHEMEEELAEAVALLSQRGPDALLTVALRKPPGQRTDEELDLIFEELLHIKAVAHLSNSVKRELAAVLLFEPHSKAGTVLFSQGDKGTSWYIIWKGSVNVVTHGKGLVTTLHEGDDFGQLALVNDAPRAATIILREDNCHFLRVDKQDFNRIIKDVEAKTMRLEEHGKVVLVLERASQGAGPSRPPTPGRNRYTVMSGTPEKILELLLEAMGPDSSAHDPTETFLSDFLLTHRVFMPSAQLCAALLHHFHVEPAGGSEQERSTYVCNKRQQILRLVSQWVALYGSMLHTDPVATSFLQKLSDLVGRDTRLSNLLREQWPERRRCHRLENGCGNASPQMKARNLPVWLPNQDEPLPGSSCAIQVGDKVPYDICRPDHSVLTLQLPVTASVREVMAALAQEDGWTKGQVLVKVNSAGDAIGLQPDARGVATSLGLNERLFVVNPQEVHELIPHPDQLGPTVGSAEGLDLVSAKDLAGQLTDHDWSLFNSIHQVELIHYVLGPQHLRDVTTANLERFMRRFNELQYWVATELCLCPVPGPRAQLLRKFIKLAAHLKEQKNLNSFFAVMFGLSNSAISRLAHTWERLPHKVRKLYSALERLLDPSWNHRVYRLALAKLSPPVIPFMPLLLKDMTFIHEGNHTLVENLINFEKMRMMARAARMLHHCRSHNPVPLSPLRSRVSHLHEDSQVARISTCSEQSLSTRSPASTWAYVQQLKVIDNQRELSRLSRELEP
Sequence of Tumor susceptibility gene 101 protein (Homo sapiens) (Q99816 whole entry, looked up, the tested form may be a part): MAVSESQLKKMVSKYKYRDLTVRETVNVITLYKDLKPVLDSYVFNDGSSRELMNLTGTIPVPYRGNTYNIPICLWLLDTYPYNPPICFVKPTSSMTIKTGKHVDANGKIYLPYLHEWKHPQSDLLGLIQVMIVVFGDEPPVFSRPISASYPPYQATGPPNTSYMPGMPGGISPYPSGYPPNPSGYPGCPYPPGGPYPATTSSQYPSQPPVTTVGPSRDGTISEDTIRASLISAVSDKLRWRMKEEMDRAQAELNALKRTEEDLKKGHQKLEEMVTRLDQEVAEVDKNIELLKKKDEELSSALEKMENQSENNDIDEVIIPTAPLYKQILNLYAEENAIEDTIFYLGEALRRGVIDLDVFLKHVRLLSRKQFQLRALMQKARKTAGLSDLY
Sequence of Glucocorticoid receptor (Homo sapiens) (P04150 whole entry, looked up): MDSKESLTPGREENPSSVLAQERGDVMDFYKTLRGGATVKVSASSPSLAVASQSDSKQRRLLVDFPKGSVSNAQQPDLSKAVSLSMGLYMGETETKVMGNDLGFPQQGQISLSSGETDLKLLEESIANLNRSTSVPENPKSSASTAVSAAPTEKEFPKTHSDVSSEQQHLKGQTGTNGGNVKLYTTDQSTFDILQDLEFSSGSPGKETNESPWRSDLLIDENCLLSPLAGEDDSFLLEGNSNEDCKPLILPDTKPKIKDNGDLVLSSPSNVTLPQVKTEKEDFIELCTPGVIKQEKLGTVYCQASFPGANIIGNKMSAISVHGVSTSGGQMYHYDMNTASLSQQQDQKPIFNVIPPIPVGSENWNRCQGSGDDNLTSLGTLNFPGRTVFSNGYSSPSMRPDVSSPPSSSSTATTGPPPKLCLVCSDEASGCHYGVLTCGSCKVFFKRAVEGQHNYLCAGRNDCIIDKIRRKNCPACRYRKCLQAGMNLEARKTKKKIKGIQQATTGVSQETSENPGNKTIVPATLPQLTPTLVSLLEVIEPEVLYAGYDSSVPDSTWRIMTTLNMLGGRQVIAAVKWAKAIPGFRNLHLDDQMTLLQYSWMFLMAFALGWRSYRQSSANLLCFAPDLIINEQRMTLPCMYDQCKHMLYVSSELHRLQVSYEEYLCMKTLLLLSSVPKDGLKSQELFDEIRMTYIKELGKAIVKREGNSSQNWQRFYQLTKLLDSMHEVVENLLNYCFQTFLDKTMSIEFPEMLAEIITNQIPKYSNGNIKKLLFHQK

For the compound `Cc1cccn2c(=O)c(/C=C(\C#N)c3nc4ccccc4n3C)c(Oc3ccc(Br)cc3)nc12`, the Potency entry in assay [1], in assay [2], in assay [3] and in assay [4] was “inactive” throughout. Moreover, the Potency in assay [5] was 39.8 µM (active).

For the compound `Cc1ccc2[nH]cc(/C=C/c3cc[n+](C)cc3)c2c1`, the Potency entry in assay [1], in assay [3] and in assay [4] was “inactive” each time. Besides, the Potency in assay [2] was 112 µM (active); in assay [5] it was 56.2 µM (active).

As to `O=C(c1ccccc1)c1ccc(O)cc1O`, the Potency in assay [6] is 5.8 µM (active). Further, the Potency result in assay [1] and in assay [3] was “inactive” throughout. The activation in assay [2] was 17% [at 17.1 µM, percent relative to cAMP agonist control]; in assay [5], 6.44% [at 30.8 µM]. Moreover, the activity change, negative = inhibition in assay [4] is -16.9% [at 30.8 µM].

Regarding `CCC1(c2ccccc2)NC(=O)N(CC(=O)Nc2ccc(OC)nc2)C1=O` (stereo not drawn), the Potency in assay [6] was 18.3 µM (active). Also, the Potency entry in assay [1] and in assay [3] was “inactive” each time. Besides, the activation in assay [2] is 15.1% [at 17.1 µM, percent relative to cAMP agonist control]; in assay [5], 14.8% [at 30.8 µM]. Moreover, the activity change, negative = inhibition in assay [4] was -15.6% [at 30.8 µM].

Consider `Cc1ccc2c(c1C)OC(=O)CC2c1ccccc1` (stereo not drawn), for which the Potency entry in assay [1], in assay [2], in assay [3], in assay [4] and in assay [5] was “inactive” throughout.

For `COc1cc(/C=C2/C(=O)c3cccc([N+](=O)[O-])c3C2=O)c(Br)cc1O`, the Potency result in assay [7], in assay [2] and in assay [4] was “inactive” in each case. Also, the results for the Potency in assay [1] and in assay [5] were 23.9 µM (active) and 31.6 µM (active), respectively. The outcome in assay [3] is “inactive; activator; fitted 0.0301 uM [at 12.7 µM]”.

For the compound `CN(Cc1cccs1)c1nc(-c2cccnc2)nc2ccccc12`, the Potency entry in assay [1] and in assay [3] was “inactive” each time. Further, the activation was 12.1% [at 17.1 µM, percent relative to cAMP agonist control] in assay [2] and 51% [at 30.8 µM] in assay [5]. Besides, the activity change, negative = inhibition in assay [4] is -10.3% [at 30.8 µM].

Consider `Cc1n[nH]c(C)c1N1C(=O)c2cccc3c(N4CCCCCC4)ccc(c23)C1=O`, for which the Potency in assay [6] is 20.6 µM (active); in assay [2] it was 112 µM (active); in assay [5], 12.6 µM (active). The Potency result in assay [1], in assay [3] and in assay [4] was “inactive” each time.

`Cc1cc2nc3c(=O)[nH]c(=O)[nH]c3nc2c([N+](=O)[O-])c1N`: the Potency in assay [6] was 13 µM (active); in assay [2], 100 µM (active); in assay [5] it was 56.2 µM (active). The Potency entry in assay [1], in assay [3] and in assay [4] was “inactive” in each case.

On to `O=c1oc2ccc(Cl)cc2nc1/C=C(\O)c1cccs1`, for which the Potency entry in assay [1] and in assay [3] was “inactive” throughout. Further, the activation is 14.5% [at 17.1 µM, percent relative to cAMP agonist control] in assay [2] and 11.4% [at 30.8 µM] in assay [5]. Besides, in assay [4], the activity change, negative = inhibition is 7.64% [at 30.8 µM].

With `CCN(CC)C(=O)c1ccc(/C=C/c2c[nH]c3ccccc23)[n+](C)c1`, the Potency result in assay [1] and in assay [3] was “inactive” throughout. Further, the activation in assay [2] is 6.96% [at 17.1 µM, percent relative to cAMP agonist control]. The activity change, negative = inhibition in assay [4] is 70% [at 30.8 µM]. Further, the Potency in assay [5] was 15.8 µM (active).

With `Cc1ccc[n+](-c2nc([O-])sc2C=O)c1`, the Potency in assay [6] was 4.61 µM (active); in assay [2] it was 100 µM (active); in assay [5] it was 39.8 µM (active). Further, the Potency result in assay [1], in assay [3] and in assay [4] was “inactive” throughout.

As for `O=C1CCNc2ccc(-c3ccccc3)cc21`, the results for the Potency in assay [6], in assay [2] and in assay [5] were 8.19 µM (active), 112 µM (active) and 56.2 µM (active), respectively. Also, the Potency result in assay [1], in assay [3] and in assay [4] was “inactive” in each case.

Consider `O=c1oc2c3c4c(cc2c(C(F)(F)F)c1CCN1CCOCC1)CCCN4CCC3`, for which the Potency is over 20.6 µM in assay [8], 100 µM (active) in assay [2] and 17.8 µM (active) in assay [5]. Moreover, the Potency entry in assay [1], in assay [3] and in assay [4] was “inactive” throughout.
